Records with an inconclusive call do not appear. Activity calls are given as the source filed them. Unless noted, the call rests on the fitted dose curve; in most records, active means well fitted curve in the direction sought with a large enough effect; inconclusive means small, poorly fitted or top-dose-only effect, or another doubt; inactive means no such curve, though single readings can be large; an effect the other way counts as inactive or inconclusive. *1 amine or outer side, *2 acyl side, *3 side chain or, on linkers, in order; H or OH if unused. Where a SMILES comes first, the peptide text is derived from it. [ ]: non-standard residue; d: D form. X5 = CC(CC(O[*:1])C(=O)[*:2])C(=O)O; NMeV = CN[CH](C(=O)O)C(C)C; NMeA = CN[CH](C)C(=O)O; βAla = NCCC(=O)O
What was measured:
[1] = system: Zika virus NS2B-NS3 protease (unlinked complex); assay: Primary screen GU Rhodamine qHTS for Zika virus inhibitors: Unlinked NS2B-NS3 protease assay (AID 1347159); further: on the % scale 0 is the no-effect control and ±100 the full control effect; nearly all actives have a fitted effect of over 60% in size
In short: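 Percent inhibition derives from the 15-min fluorescence change (ex 480, em 540 nm), normalized to no-enzyme and no-inhibitor wells. Reactions contained 25 nM NS2B-NS3 complex and 1.5 microM substrate in 10 mM Tris-HCl pH 8.0.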

[2] = Primary qHTS for inhibitors of nuclear receptor binding SET domain protein 2 (NSD2) in an isogenic RCH-ACV NSD2 p.E1099K mutant (9B) (AID 1645876); further: nearly all actives have a fitted effect of over 70% in size; further: potency means the concentration at half of the fitted maximal effect
[3] = target: Catechol O-methyltransferase (Homo sapiens) (UniProt P21964); assay: Confirmatory Screen for Target Class Profiling of Small Molecule Inhibitors of Methyltransferases (AID 1745852; calls by dose curve; on activity change, negative = inhibition: on the % scale 0 is the no-effect control and ±100 the full control effect); conditions: MTase-Glo luminescence, SAH detection, recombinant enzyme; measured here: COMT max response; stronger effect = lower value
Sequence of Catechol O-methyltransferase (Homo sapiens) (P21964 whole entry, looked up): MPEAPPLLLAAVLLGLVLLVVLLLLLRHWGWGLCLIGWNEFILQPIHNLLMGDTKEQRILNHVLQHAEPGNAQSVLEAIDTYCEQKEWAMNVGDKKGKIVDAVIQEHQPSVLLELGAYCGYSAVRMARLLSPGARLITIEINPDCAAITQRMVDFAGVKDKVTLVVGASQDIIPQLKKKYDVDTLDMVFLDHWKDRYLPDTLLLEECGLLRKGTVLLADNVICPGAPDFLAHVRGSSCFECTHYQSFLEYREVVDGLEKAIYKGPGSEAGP

[4] = target: Guanidinoacetate N-methyltransferase (Homo sapiens) (UniProt Q14353); assay: as above; conditions: activity change, negative = inhibition: at 57.3 µM (top of the series) unless noted
[5] = target: Nicotinamide N-methyltransferase (Homo sapiens) (UniProt P40261); assay: as above; conditions: MTase-Glo luminescence, SAH detection, recombinant enzyme; measured here: NNMT max response; stronger effect = lower value
Sequence of Nicotinamide N-methyltransferase (Homo sapiens) (P40261 whole entry, looked up): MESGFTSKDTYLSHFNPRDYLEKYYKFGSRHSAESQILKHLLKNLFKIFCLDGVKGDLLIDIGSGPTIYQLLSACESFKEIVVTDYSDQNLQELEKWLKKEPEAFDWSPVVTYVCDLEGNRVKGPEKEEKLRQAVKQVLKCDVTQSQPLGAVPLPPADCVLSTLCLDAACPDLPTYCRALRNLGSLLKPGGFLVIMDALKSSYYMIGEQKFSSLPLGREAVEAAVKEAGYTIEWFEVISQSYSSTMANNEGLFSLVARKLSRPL

[6] = target: Phenylethanolamine N-methyltransferase (Homo sapiens) (UniProt P11086); assay: as above; conditions: MTase-Glo luminescence, SAH detection, recombinant enzyme; measured here: PNMT max response; stronger effect = lower value
Sequence of Phenylethanolamine N-methyltransferase (Homo sapiens) (P11086 whole entry, looked up): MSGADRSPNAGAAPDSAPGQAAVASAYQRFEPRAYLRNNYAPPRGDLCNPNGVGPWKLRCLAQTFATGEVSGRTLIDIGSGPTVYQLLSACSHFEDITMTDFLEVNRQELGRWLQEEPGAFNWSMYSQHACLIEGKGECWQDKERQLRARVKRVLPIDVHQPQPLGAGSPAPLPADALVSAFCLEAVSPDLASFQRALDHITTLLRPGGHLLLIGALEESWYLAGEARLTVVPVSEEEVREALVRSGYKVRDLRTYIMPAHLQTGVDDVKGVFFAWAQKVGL

HaCat [7] = assay: Cytotoxic Profiling of Annotated Libraries Using Quantitative High-Throughput Screening (AID 1296008); conditions: Five cell lines viability, CellTiter-Glo ATP luminescence, 48-72 h; max response: stronger effect = lower value; further: nearly all actives have a fitted effect of over 60% in size; further: potency means the concentration at half of the fitted maximal effect; on max response: on the % scale 0 is the no-effect control and ±100 the full control effect
In short: (§1)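 Cytotoxicity was measured as CellTiter-Glo ATP luminescence, read after 10 min at room temperature. Compound treatment of the cells lasted 48 or 72 hr at 37 degrees Celsius in a qHTS format.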

HACAT [8] = assay: qHTS assay to identify novel small-molecules to repurpose for Merkel cell carcinoma treatment (AID 1296009); conditions: MCC and control cell lines, CellTiter-Glo viability, 72 h; at 44.8 µM (top of the series) unless noted; further: nearly all actives have a fitted effect of over 60% in size
In short: (§2)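 72 hr, 37 degree celsius; NPC 8-pt / MIPE 11-pt dose response; compound pinned in DMSO; CellTiter-Glo, 10 min RT, luminescence; normalized to no-cell and DMSO controls.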

HeLa = assay: Primary qHTS to identify gynecologic anti-cancer compounds using libraries of approved drugs and bioactive compounds (AID 1345084); conditions: Gynecologic cancer cell panel viability, ATPlite luminescence, 48 h; series mostly up to 57.5 µM; further: nearly all actives have a fitted effect of over 55% in size; further: potency means the concentration at half of the fitted maximal effect; on activity change, negative = cytotoxicity: on the % scale 0 is the no-effect control and ±100 the full control effect
In short: (§3)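 Five-concentration response, 48 h; readout is ATP-driven luciferase luminescence.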

SKOV3 = assay: as above; conditions: Gynecologic cancer cell panel viability, ATPlite luminescence, 48 h; series mostly up to 57.5 µM
In short: as §3

[9] = P-glycoprotein substrates identified in KB-8-5-11 adenocarcinoma cell line, qHTS therapeutic library screen (AID 1346987); further: nearly all actives have a fitted effect of over 65% in size; further: potency means the concentration at half of the fitted maximal effect
In short: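 Steps: plate 500 KB-8-5-11 cells/well in DMEM + 10% FCS (colchicine removed); pin compounds in dose-response; incubate 72 h, 37 degree C, 5% CO2; add CellTiter-Glo, 5 min; read luminescence.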

[10] = Primary qHTS for inhibitors of nuclear receptor binding SET domain protein 2 (NSD2) in an RCH-ACV wild type WT cells (2C) (AID 1645877); further: nearly all actives have a fitted effect of over 70% in size; further: potency means the concentration at half of the fitted maximal effect
KB-3-1 = assay: Cytotoxic Profiling of Annotated Libraries Using Quantitative High-Throughput Screening (AID 1296008); conditions: Five cell lines viability, CellTiter-Glo ATP luminescence, 48-72 h; max response: stronger effect = lower value; further: nearly all actives have a fitted effect of over 60% in size; further: potency means the concentration at half of the fitted maximal effect; on max response: on the % scale 0 is the no-effect control and ±100 the full control effect
In short: as §1

NIH3T3 = assay: qHTS assay to identify novel small-molecules to repurpose for Merkel cell carcinoma treatment (AID 1296009); conditions: MCC and control cell lines, CellTiter-Glo viability, 72 h; at 44.8 µM (top of the series) unless noted; further: nearly all actives have a fitted effect of over 60% in size
In short: as §2

[11] = P-glycoprotein substrates identified in KB-3-1 adenocarcinoma cell line, qHTS therapeutic library screen (AID 1346986); further: nearly all actives have a fitted effect of over 60% in size
In short: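 Cells seeded 500/well in DMEM/10% FCS; compounds pinned in dose-response; 72 h incubation; CellTiter-Glo added, 5 min, luminescence. KB-8-5-11 run ±tariquidar to test reversal of P-gp resistance.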

[12] = target: Cytochrome P450 2D6 (Homo sapiens) (UniProt P10635); assay: Cytochrome P450 family 2 subfamily D member 6 (CYP2D6) small molecule antagonists: luciferase biochemical (cell-free) qHTS assay (AID 1645840; active means well fitted curve in the direction sought with a large enough effect in the repeat runs; an effect the other way counts as inactive or inconclusive; further: nearly all actives have a fitted effect of over 55% in size; further: potency means the concentration at half of the fitted maximal effect)
Sequence of Cytochrome P450 2D6 (Homo sapiens) (P10635 whole entry, looked up): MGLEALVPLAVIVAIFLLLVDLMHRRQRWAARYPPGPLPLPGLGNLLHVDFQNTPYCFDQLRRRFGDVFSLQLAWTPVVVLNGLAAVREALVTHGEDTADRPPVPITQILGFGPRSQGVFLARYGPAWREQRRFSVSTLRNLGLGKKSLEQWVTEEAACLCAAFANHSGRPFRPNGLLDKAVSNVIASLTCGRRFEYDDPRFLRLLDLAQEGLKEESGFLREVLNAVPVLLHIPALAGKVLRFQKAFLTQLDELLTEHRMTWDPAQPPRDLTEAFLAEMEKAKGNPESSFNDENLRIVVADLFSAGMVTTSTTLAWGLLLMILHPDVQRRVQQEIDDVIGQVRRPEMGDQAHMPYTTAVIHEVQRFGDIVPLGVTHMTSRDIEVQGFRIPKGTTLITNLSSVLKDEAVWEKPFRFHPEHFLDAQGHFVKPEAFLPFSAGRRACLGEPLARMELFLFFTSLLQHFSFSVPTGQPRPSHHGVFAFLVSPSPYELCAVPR
In short: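 P450-Glo luminescent screen: recombinant CYP2D6 enzyme–proluciferin substrate mix preincubated with compound 10 min at room temperature, then NADPH regeneration added for 1 h at room temperature. Detection reagent added for 20 min; luciferin light read as relative luminescence units.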

[13] = target: Cytochrome P450 2C9 (Homo sapiens) (UniProt P11712); assay: Cytochrome P450 family 2 subfamily C member 9 (CYP2C9) small molecule antagonists: luciferase biochemical (cell-free) qHTS assay (AID 1645842; active means well fitted curve in the direction sought with a large enough effect in the repeat runs; an effect the other way counts as inactive or inconclusive; further: potency means the concentration at half of the fitted maximal effect; nearly all actives have a fitted effect of over 55% in size)
Sequence of Cytochrome P450 2C9 (Homo sapiens) (P11712 whole entry, looked up): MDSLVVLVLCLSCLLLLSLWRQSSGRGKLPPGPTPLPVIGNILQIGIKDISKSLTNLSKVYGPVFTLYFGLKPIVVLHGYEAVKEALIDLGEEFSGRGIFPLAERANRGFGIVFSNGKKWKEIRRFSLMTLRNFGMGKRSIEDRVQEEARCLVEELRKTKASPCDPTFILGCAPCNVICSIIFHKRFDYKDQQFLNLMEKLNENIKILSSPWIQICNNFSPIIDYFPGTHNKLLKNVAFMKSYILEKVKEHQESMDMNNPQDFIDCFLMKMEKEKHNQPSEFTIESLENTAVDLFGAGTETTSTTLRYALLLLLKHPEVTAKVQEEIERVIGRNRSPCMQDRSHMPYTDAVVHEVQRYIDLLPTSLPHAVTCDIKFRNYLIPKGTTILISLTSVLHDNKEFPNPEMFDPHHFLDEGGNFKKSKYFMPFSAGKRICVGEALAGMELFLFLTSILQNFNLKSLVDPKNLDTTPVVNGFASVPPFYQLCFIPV
In short: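 Luminescence, after 20 min with luciferin detection reagent, reflected CYP2C9 turnover during a 1 h NADPH-driven reaction at 37C. Enzyme-substrate mix contained 0.4% bovine serum albumin and was preincubated with compound 10 min at room temperature.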

CRL-7250 = normal cell line; assay: qHTS assay to identify novel small-molecules to repurpose for Merkel cell carcinoma treatment (AID 1296009); conditions: MCC and control cell lines, CellTiter-Glo viability, 72 h; series mostly up to 92 µM; further: nearly all actives have a fitted effect of over 60% in size
In short: as §2

CCCCOC(=O)c1ccnc2cc(C(OCCN3CCCCC3)c3ccccc3Cl)sc12 (stereo not drawn)
inactive: Potency [1] | outcome (HaCat [7]) | outcome (HACAT [8]) | Potency (HeLa) | Potency (SKOV3)
-6.9%: activity [3]
6.41%: activity change, negative = inhibition [4]
-22.8%: activity [5]
active: Potency [2] 23 µM
-16.1%: activity [6]

CO[C@H]1C[C@H](O[C@H]2CC[C@]3(C=O)[C@H]4CC[C@]5(C)[C@@H](C6=CC(=O)OC6)CC[C@]5(O)[C@@H]4CC[C@]3(O)C2)O[C@H](C)[C@H]1O
inactive: outcome (NIH3T3) inactive [at 17.4 µM]
active: Potency [9] 126 nM | Potency [2] 0.0399 µM | Potency [10] 89.3 nM | Potency (HaCat [7]) 356 nM | Potency (KB-3-1) 126 nM | Potency (HeLa) 141 nM | Potency (SKOV3) 141 nM

CCC(C)C1NC(=O)C(C(C)=O)=C1O (stereo not drawn)
inactive: Potency [1] | outcome (HaCat [7]) | max response (KB-3-1) -22.8% | outcome (HACAT [8]) inactive [at 92 µM] | Potency (HeLa) | Potency (SKOV3)

CCC1CN2CCC3(C(=O)Nc4cccc(O)c43)C2CC1/C(=C/OC)C(=O)OC (stereo not drawn)
inactive: Potency [9] | Potency [1] | Potency [2] | Potency [10] | outcome (HaCat [7]) | outcome (HACAT [8]) inactive [at 17.4 µM] | Potency (HeLa) | Potency (SKOV3)

C[C@]12CC[C@@H](O[C@@H]3O[C@H](CO)[C@@H](O)[C@H](O)[C@H]3O)C[C@@]1(O)CCC1C2CC[C@]2(C)[C@@H](C3=CC(=O)OC3)CC[C@]12O (stereo partly drawn)
inactive: Potency [1] | outcome (NIH3T3) inactive [at 17.4 µM]
active: Potency [9] 159 nM | Potency [2] 0.0796 µM | Potency [10] 112 nM | Potency (HaCat [7]) 1000 nM | Potency (KB-3-1) 200 nM | Potency (SKOV3) 355 nM

C=C(C)[C@@]12O[C@@H]1[C@@]1(C)C(=C[C@H]2O)CC[C@@H](O)[C@@H]1C
inactive: Potency [11] | Potency [9] | Potency [2] | Potency [10] | max response (HaCat [7]) -1.07% | outcome (KB-3-1) | Potency (HeLa) | Potency (SKOV3)

C[C@]12CC[C@@H](O)C[C@@H]1CC[C@@H]1[C@@H]2CC[C@]2(C)C(=O)[C@@H](Br)C[C@@H]12
active: Potency [2] 6.49 µM | Potency [10] 10300 nM
inactive: Potency [1] | outcome (HaCat [7]) | max response (KB-3-1) 9.47% | outcome (HACAT [8]) | Potency (HeLa) | Potency (SKOV3)

CC1=CC2/C=C(\C)CCC(O)C(O)/C=C/C(=O)OC23C(=O)NC(CC(C)C)C3C1C (stereo not drawn)
active: Potency [2] 8.93 µM
inactive: Potency [9] | Potency [1] | outcome (HaCat [7]) | max response (KB-3-1) 9.99% | outcome (HACAT [8]) inactive [at 17.4 µM] | Potency (HeLa)

CC1CCCC(O)CCC/C=C/c2cc(O)cc(O)c2C(=O)O1 (stereo not drawn)
inactive: Potency [11] | Potency [9] | max response (HaCat [7]) 0.224% | outcome (KB-3-1) | Potency (HeLa) | Potency (SKOV3)
active: Potency [10] 11300 nM

CC(=O)O[C@H]1C[C@@H](C)O[C@H]2O[C@@H]3CC4CC[C@@H]5C(CC[C@]6(C)[C@@H](C7=CC(=O)OC7)CC[C@]56O)[C@@]4(C=O)C[C@H]3O[C@]21O (stereo partly drawn)
active: Potency [9] 86.2 nM | Potency [2] 0.0483 µM | Potency [10] 68.2 nM | Potency (HaCat [7]) 172 nM | Potency (KB-3-1) 68.5 nM | Potency (HeLa) 126 nM | Potency (SKOV3) 112 nM

O=C(N1CCCCC1Cc1ccccc1)n1cc(-c2ccc(-c3ccccc3)cc2)nn1 (stereo not drawn)
inactive: Potency [1] | Potency [12] | outcome (HaCat [7]) | max response (KB-3-1) -19% | outcome (HACAT [8]) | outcome (NIH3T3) | Potency (SKOV3)

CCCCCn1cc(C(=O)c2cccc3ccccc23)c2ccccc21
active: Potency [13] 1.51 µM
inactive: Potency [9] | Potency [1] | Potency [12] | Potency [2] | Potency [10] | max response (HaCat [7]) -4.01% | max response (KB-3-1) -15.1% | Potency (HeLa) | Potency (SKOV3)

C/C=C(\C)C(=O)OC1C2C3(C)CCC(OC4CC(OC)C(OC5OC(C)C(O)C(OC)C5O)C(C)O4)CC3CCC23OC32CCC(C(C)=O)C2(C)C1OC(=O)/C(C)=C/C (stereo not drawn)
inactive: activity change, negative = cytotoxicity [9] -5.07% [at 9.29 µM] | Potency [1] | activity change, negative = viability loss [2] -17.6% [at 9.23 µM] | activity change, negative = cell killing [10] -23.1% [at 9.23 µM] | outcome (HaCat [7]) | max response (KB-3-1) -21.8% | outcome (HACAT [8]) inactive [at 9.27 µM] | activity change, negative = cytotoxicity (HeLa) 13% [at 11.6 µM] | activity change, negative = cytotoxicity (SKOV3) -30.2% [at 11.6 µM]

Clc1ccc([C@]23CNC[C@H]2C3)cc1Cl
-90.8%: activity [6]
-7.01%: activity [5]
-0.0723%: activity [3]
2.99%: activity change, negative = inhibition [4]
inactive: Potency [9] | Potency [1] | Potency [2] | Potency [10] | outcome (HaCat [7]) | max response (KB-3-1) -2.06% | outcome (HACAT [8]) | Potency (HeLa)

C/C=C1/CN2CC[C@]34C(=Nc5ccccc53)[C@@H]2C[C@@H]1[C@H]4C(=O)OC
inactive: Potency [2] | Potency [10] | max response (HaCat [7]) -0.364% | max response (KB-3-1) -1.68% | Potency (HeLa) | Potency (SKOV3)

CCC(C)C1NC(=O)C2CCCN2C(=O)C(CC(C)C(=O)O)OC(=O)CCNC(=O)C(C)N(C)C(=O)C(C(C)C)N(C)C1=O (stereo not drawn) (cyclo([X5]PI[NMeV][NMeA][βAla]); configuration not given here)
inactive: Potency [11] | Potency [9] | Potency [2] | Potency [10] | max response (HaCat [7]) 4.66% | outcome (KB-3-1) | Potency (HeLa) | Potency (SKOV3)

COc1ccc2[nH]c(-c3ccccc3)c(CCN(C)C)c2c1
active: Potency [12] 2.13 µM | Potency [13] 16.9 µM
inactive: Potency [9] | Potency [1] | outcome (HaCat [7]) | Potency (CRL-7250) | outcome (HACAT [8]) | Potency (HeLa) | Potency (SKOV3)
